Compounds with a hit are over-represented: about 19% of the library has one in this group of screens.
HT1080 IDH1KD tx: HT-1080 IDH1 knockdown cell toxicity (counter line); 360,000 compounds, 2% hits; Potency, µM (highest dose often 46.1 µM), usual class: cytotoxic; HT-1080 IDH1 knockdown viability, ATP luminescence, 48 h
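Cytotoxicity counter-line: IDH1KD HT-1080, 48 h, CellTiter-Glo. Curves classed by r2, magnitude and activity.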
KB-V1 MDR tox: kills drug-selected multidrug resistant KB-V1 cells. 400,000 compounds, 3.4% hits. KB-V1 MDR cells viability, CellTiter-Glo, 72 h. Potency, µM (highest dose often 46.1 µM), hits mostly cytotoxic; note: nearly all actives have a fitted effect of over 60% in size
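Following 72 h at 37 degrees C with compound, KB-V1 cell viability was read by CellTiter-Glo luminescence, medium being phenol-red-free DMEM plus 10% FBS; concentration-response parameters came from normalized, curve-fitted qHTS data.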
HT1080NT lethal: kills 2HG-producing HT-1080-NT fibrosarcoma cells; HT-1080-NT fibrosarcoma viability, CellTiter-Glo ATP luminescence, 48 h; Potency, µM (highest dose often 46.1 µM), actives largely listed as cytotoxic; 360,000 compounds, 1.6% hits;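 note: NT is the 2HG producing partner of a matched IDH1 knockdown line; nearly all actives have a fitted effect of over 55% in size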
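Luminescent CellTiter-Glo readout after 48 hours of compound exposure at 37 degrees C defined viability of HT-1080-NT cells. Activity was normalized to DMSO wells and cell-free media wells; concentration-response curves were fitted and assigned curve classes.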
TDP1 cell CPT: growth inhibition of DT40 Tdp1-/-;hTDP1 cells with camptothecin (screen for TDP1 inhibitors); Potency, µM (top dose mostly 46.2 µM), most hits filed as inhibitors; AID 686979; chicken DT40 Tdp1-/-;hTDP1 cells + 20 nM CPT, ATP luminescence, 48 h; 420,000 compounds, 12% hits; note: nearly all actives have a fitted effect of over 55% in size
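Chicken DT40 Tdp1-/- cells stably complemented with human TDP1 were seeded at 400 cells/well in medium containing 20 nM camptothecin, exposed to pin-transferred compounds, and grown at 37 °C for at least 48 hr. Viability was read as ATP luminescence.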
KB-3-1 tox: KB-3-1 parental cell cytotoxicity. KB-3-1 viability, CellTiter-Glo ATP luminescence, 72 h. Potency, µM (titrated, usually from 46.1 µM), most hits filed as cytotoxic. 400,000 compounds, 1.4% hits; note: nearly all actives have a fitted effect of over 60% in size
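KB-3-1 parental drug-naive adenocarcinoma cells in DMEM/10% FBS, incubated 72 h at 37 C with pin-transferred compounds across a concentration series. Viability by CellTiter-Glo luminescence; concentration-response curves fitted after normalization.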
TDP1 cell noCPT: qHTS for Inhibitors of human tyrosyl-DNA phosphodiesterase 1 (TDP1): qHTS in cells in absence of CPT; 420,000 compounds, 15% hits; DT40 Tdp1-/- hTDP1 cells, no CPT, ATP luminescence, 48 h; Potency, µM (top dose mostly 46.2 µM), most hits filed as inhibitors; note: nearly all actives have a fitted effect of over 55% in size
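Seeded 400 DT40-hTDP1 cells/well (vehicle DMSO, no 20 nM CPT); pinned compounds; ≥48 hr at 37 °C; CellTiter-Glo luminescence as viability measure.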
A number is an active result; 0 = inactive; ? = inconclusive; - = no result shown; [ ] = another dose, or the depositor's remark. Calls come from the whole dose curve; as a rule, active = well fitted curve in the direction sought with a large enough effect; inconclusive = small, poorly fitted or top-dose-only effect, or another doubt; inactive = no such curve, though single readings can be large; an effect the other way counts as inactive or inconclusive.

SMILES	HT1080 IDH1KD tx	KB-V1 MDR tox	HT1080NT lethal	TDP1 cell CPT	KB-3-1 tox	TDP1 cell noCPT
NC(N)=N/N=C/c1ccc(Br)cc1	?	?	?	2.59µM	?	4.11µM
Cc1ccc(N2C(=O)C3C4C=CC(CNC(=S)Nc5cccc(Cl)c5)(O4)C3C2=O)cc1 (configuration not stated)	0	11.6µM	0	?	0	14.6µM
CCOCCN(C(=O)c1ccccc1Cl)c1cccc(C)c1C	0	?	0	25.9µM	0	?
CN(C)CCNc1ccc2nnn3c4ccc(O)cc4c(=O)c1c23	21µM	?	23µM	0.18µM	7.3µM	0.18µM
C[C@H](NC(c1ccc(F)cc1)c1ccc2cccnc2c1O)c1ccccc1 (some centres not stated)	-	0	-	-	?	-
COCCNc1nc2cc(-c3cccc(Cl)c3)sc2c(=O)n1C	0	0	0	?	0	?
Cc1cccc(NS(=O)(=O)c2ccc(-n3cccn3)cc2)c1C	0	0	0	13µM	0	7.31µM
Cn1ccc2c(OCC(=O)Nc3ccc([N+](=O)[O-])cc3)cccc2c1=O	-	0	-	0	0	?
COCCn1c(=NC(=O)CCS(=O)(=O)c2ccccc2)sc2cc(F)ccc21	0	-	0	18.4µM	-	20.6µM
Cc1ccccc1Cn1c(SCc2ccc(C(=O)NC(C)c3ccccc3)cc2)nc2ccncc21 (configuration not stated)	-	0	-	9.2µM	0	16µM
Cc1cc(-c2ccc(C)c(S(=O)(=O)N3CCN(c4cccc(C(F)(F)F)c4)CC3)c2)on1	-	0	-	?	?	?
O=C(CC[C@H]1O[C@@H](n2ccc(=O)[nH]c2=O)[C@H](O)[C@@H]1O)N[C@H](Cc1ccccc1)C(=O)NC1CCCCC1	0	0	?	0	0	0
COc1ccc(-c2[nH]c3ccccc3c2SCCNC(=O)c2ccccc2)cc1	?	0	?	13µM	20.6µM	9.2µM
O=C(COc1ccc(F)cc1)NCC1(N2CCCCC2)CCCCC1	0	0	0	0	0	0
COc1ccc(CNC(=S)N/N=C(\C)c2ccc(OC)cc2)cc1	?	0	0	12µM	0	5.2µM
O=C(c1cc(C(F)(F)F)cc(C(F)(F)F)c1)N1CCC2(CCCN(c3ccccc3)C2)CC1	-	-	-	0	-	0
COc1ccc(C(=O)N(C)CCCC2CCCC2)cc1OC1CCN(C(C)=O)CC1	0	-	0	?	-	16µM
CCCN(CC(=O)Nc1ccccc1C)C(=O)c1ccc(=O)n(Cc2ccccc2)n1	0	?	0	0	?	0
Cc1nc(N)sc1-c1csc(Nc2cc(N(C)C)ccc2Cl)n1	0	?	0	7.31µM	0	13µM
Nc1[nH]nc2ncc3cc4ccccc4nc3c12	?	?	?	18µM	?	9.2µM
COc1ccc(CCNC(=O)CCC(=O)N2CC(C)Oc3ccc(Cl)cc32)cc1OC (configuration not stated)	0	0	0	18µM	0	?
COC(=O)[C@@]1(Cc2ccc(F)cc2)[C@H]2c3cc(C(=O)N(C)C)n(Cc4ccc(OC)c(OC)c4)c3C[C@H]2CN1C(=O)c1ccccc1	0	0	0	?	0	?
CC(C)(C)NCC(O)COc1cccc2c1CCC(=O)N2 (configuration not stated)	0	0	0	0	0	0
O=C(CC1c2cc(F)ccc2C=C(c2ccsc2)N1c1ccc(C#CCCO)cc1)c1ccco1 (configuration not stated)	?	0	?	?	?	21µM
CC(=O)c1cccc(NC(=O)c2nc3ccccc3nc2N2CCCCC2)c1	-	0	-	?	?	?
Cc1ccccc1OCC(=O)NCC(=O)OCC(=O)c1ccc(-c2ccccc2)cc1	-	?	-	0	?	?
O=C(Nc1nnc(S(=O)(=O)N2CCN(c3ccc(F)cc3)CC2)s1)c1ccc(Cl)cc1	-	0	-	0	0	0
